Source: PubChem BioAssay (NCATS)
“And” between values parts separate entries of the source, which are not always exact repeats. Equal entries are not always repeated. Results filed as inconclusive are left out. The source made the active and inactive calls. Calls follow the shape of the dose curve; as a rule, active = well fitted curve in the direction sought with a large enough effect; inconclusive = small, poorly fitted or top-dose-only effect, or another doubt; inactive = no such curve, though single readings can be large; an effect the other way counts as inactive or inconclusive.

Tests used:
[1] = molecular target: Cellular tumor antigen p53 (Homo sapiens) (UniProt P04637); assay: Primary qHTS for small molecule compounds that upregulate eGFP-tagged delta133p53alpha (in N-terminal) cells. (AID 2060322); conditions: NCI-H358 eGFP-delta133p53alpha fluorescence, 24 h; activation: active compounds read high; also: nearly all actives have a fitted effect of over 75% in size; also: potency is read from the fitted curve at half-maximal effect;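 as to activation: cells pre-induced with doxycycline then dosed without doxycycline; series mostly up to about 56 µM; 0% = DMSO vehicle and 100% = reference activator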
Chain of Cellular tumor antigen p53 (Homo sapiens) (P04637 whole entry, looked up): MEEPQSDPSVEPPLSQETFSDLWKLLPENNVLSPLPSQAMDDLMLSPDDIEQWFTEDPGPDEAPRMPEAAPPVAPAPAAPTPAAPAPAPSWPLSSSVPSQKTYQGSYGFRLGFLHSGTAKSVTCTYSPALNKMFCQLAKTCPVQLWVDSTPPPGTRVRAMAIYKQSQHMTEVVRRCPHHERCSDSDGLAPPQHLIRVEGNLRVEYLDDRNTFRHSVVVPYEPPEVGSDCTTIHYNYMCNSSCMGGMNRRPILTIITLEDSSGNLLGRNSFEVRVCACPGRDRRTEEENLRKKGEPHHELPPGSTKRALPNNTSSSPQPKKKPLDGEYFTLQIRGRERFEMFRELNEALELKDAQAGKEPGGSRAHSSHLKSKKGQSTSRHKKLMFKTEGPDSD
Method in brief: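 NCI-H358 cells pre-induced 24 h with 10 ng/ml doxycycline for eGFP-delta133p53alpha, plated dox-free and exposed 24 h at 37C to titrated compounds. Fixed, Hoechst-stained; gated GFP peak intensity by laser scanning cytometry, normalized to DMSO (0%) and 57.5 uM 5-azacytidine (100%).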

[2] = molecular target: Retinaldehyde dehydrogenase 3 (Homo sapiens) (UniProt P47895); assay: qHTS for Inhibitors of the Aldehyde Dehydrogenase Family (ALDH1A3) Primary screen (AID 2061315);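 also: plate controls were DMSO vehicle for no effect and reference inhibitor for full effect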
[3] = BET inhibitor-based combinations targeting novel dependencies in MECOM-rearranged (r) AML: OCI-AML3 cell line (AID 2202232); conditions: Potency: OCI-AML3 viability; also: nearly all actives have a fitted effect of over 35% in size; also: potency is read from the fitted curve at half-maximal effect
Method in brief: (§1)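 AML cell lines seeded at 500 cells/well, treated with 11-point dose curves for 48 h. Viability by CellTiter-Glo luminescence, normalised to DMSO and empty wells; activity expressed as AUC and per-cell-line Z-transformed AUC.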

[4] = BET inhibitor-based combinations targeting novel dependencies in MECOM-rearranged (r) AML: MV-4-11 cell line (AID 2202233); also: nearly all actives have a fitted effect of over 45% in size; also: potency is read from the fitted curve at half-maximal effect
Method in brief: (§2)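 Cells at 500/well were exposed for 48 hr to MIPE v5.0 drugs as 11-point dose curves. Viability was read by CellTiter-Glo luminescence and normalized to DMSO and empty-well controls. Activity was expressed as AUC and per-cell-line Z-AUC.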

[5] = BET inhibitor-based combinations targeting novel dependencies in MECOM-rearranged (r) AML: UCSD-AML1 cell line (AID 2202235); also: nearly all actives have a fitted effect of over 40% in size; also: potency is read from the fitted curve at half-maximal effect
Method in brief: as §2

[6] = BET inhibitor-based combinations targeting novel dependencies in MECOM-rearranged (r) AML: SET-2 cell line (AID 2202231); conditions: SET-2 AML cells viability, CellTiter-Glo luminescence, 48 h; viability: active compounds read low, concentration not given here; also: nearly all actives have a fitted effect of over 35% in size; also: potency is read from the fitted curve at half-maximal effect;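 as to viability: plate controls were DMSO treated cells for no effect and wells without cells for full effect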
Method in brief: as §1

[7] = BET inhibitor-based combinations targeting novel dependencies in MECOM-rearranged (r) AML: HNT-34 cell line (AID 2202234); also: nearly all actives have a fitted effect of over 35% in size; also: potency is read from the fitted curve at half-maximal effect
Method in brief: as §2

[8] = BET inhibitor-based combinations targeting novel dependencies in MECOM-rearranged (r) AML: AML-191 cell line (AID 2202236; also: nearly all actives have a fitted effect of over 35% in size; also: potency is read from the fitted curve at half-maximal effect)
Method in brief: as §1

[9] = BET inhibitor-based combinations targeting novel dependencies in MECOM-rearranged (r) AML: AML-194 cell line (AID 2202237; also: nearly all actives have a fitted effect of over 40% in size; also: potency is read from the fitted curve at half-maximal effect)
Method in brief: as §1

COc1ccc(-c2nc3ccc(C4=NNC(=O)CC4C)cc3[nH]2)cc1 (centres undefined)
inactive: activation [1] 15.8% | Potency [2]
active: Potency [3] 18.6 µM | Potency [4] 11.8 µM | Potency [5] 11.8 µM

CC(C)NC[C@@H](C(=O)N1CCN(c2ncnc3c2[C@H](C)C[C@H]3O)CC1)c1ccc(Cl)cc1
inactive: viability [6] 102%
active: Potency [1] 34.3 µM

COc1ccc2cc3[n+](cc2c1OC)CCc1cc2c(cc1-3)OCO2
inactive: activation [1] -7.97% | Potency [5]
active: Potency [6] 16.6 µM | Potency [3] 4.17 µM | Potency [4] 5.9 µM | Potency [7] 23.5 µM

OCCN1C[C@H](O)[C@@H](O)[C@H](O)[C@H]1CO
inactive: activation [1] -10.9% | viability [6] 115% | Potency [3] | Potency [4] | Potency [7] | Potency [5] | Potency [8]

O=C(O)c1ccc2cc(-c3ccc(O)c(C45CC6CC(CC(C6)C4)C5)c3)ccc2c1
active: Potency [6] 0.59 µM | Potency [3] 0.525 µM | Potency [4] 0.934 µM | Potency [7] 1.05 µM | Potency [5] 0.934 µM | Potency [8] 0.934 µM | Potency [9] 1.05 µM
inactive: activation [1] -20.4%

O=c1ccn([C@@H]2O[C@H](CO)[C@H](O)[C@@H]2F)c(=O)[nH]1
inactive: activation [1] -22.6% | viability [6] 107% | Potency [3] | Potency [4] | Potency [7] | Potency [5] | Potency [8]

Cn1nnc2c(C(N)=O)ncn2c1=O
inactive: activation [1] 0% and 2.62% | viability [6] 102% | Potency [3] | Potency [4] | Potency [7]

CN(c1ncccc1CNc1nc(Nc2ccc3c(c2)CC(=O)N3)ncc1C(F)(F)F)S(C)(=O)=O
active: Potency [1] 24.3 µM | Potency [6] 6.61 µM | Potency [3] 6.61 µM | Potency [4] 0.833 µM | Potency [7] 5.25 µM | Potency [5] 5.9 µM | Potency [8] 4.68 µM

Clc1ccc(C(Cn2ccnc2)OCc2c(Cl)cccc2Cl)c(Cl)c1 (centres undefined)
active: Potency [6] 26.3 µM | Potency [3] 10.5 µM | Potency [4] 18.6 µM | Potency [7] 26.3 µM | Potency [9] 18.6 µM
inactive: activation [1] 27.9% and 17% | Potency [2] | Potency [5]

Nc1nc(Cl)nc2c1ncn2[C@@H]1O[C@H](CO)[C@@H](O)[C@@H]1F
active: Potency [6] 0.263 µM | Potency [3] 0.148 µM | Potency [4] 0.209 µM | Potency [7] 0.166 µM | Potency [5] 0.0263 µM | Potency [8] 0.0742 µM
inactive: activation [1] -10.7%

Nc1nc2c(c(=O)[nH]1)N(C=O)[C@H](CNc1ccc(C(=O)N[C@@H](CCC(=O)O)C(=O)O)cc1)CN2
inactive: activation [1] 10.2% | viability [6] 115% | Potency [3] | Potency [4] | Potency [7] | Potency [5] | Potency [8] | Potency [9]

NC(=O)Nc1cc(-c2ccc(CN3CCOCC3)cc2)sc1C(N)=O
inactive: activation [1] 3%
active: Potency [6] 10.5 µM | Potency [3] 0.934 µM | Potency [4] 0.332 µM | Potency [7] 1.18 µM | Potency [5] 1.32 µM | Potency [8] 2.63 µM | Potency [9] 0.742 µM

N[C@@]1(C(=O)O)CS(=O)(=O)[C@H]2[C@H](C(=O)O)[C@H]21
inactive: activation [1] -21.5% | viability [6] 114% | Potency [3] | Potency [4] | Potency [7] | Potency [5] | Potency [8] | Potency [9]

COc1ccc2[nH]c(S(=O)Cc3ncc(C)c(OC)c3C)nc2n1 (centres undefined)
inactive: activation [1] 10.7% and 10% | Potency [2] | viability [6] 109% | Potency [5] | Potency [8] | Potency [9]

COc1ccc(-n2[nH]c(=O)c3[nH]c4cc(Cl)ccc4c(=O)c3c2=O)c(C)c1
inactive: activation [1] 9% | Potency [2]
